According to PubChem BioAssay AID624136 (Broad Institute, 2012):
Among all 17,000 compounds or so, about 75 (0.4%) were called active.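 How the source made its calls: active means compounds whose four printed spots each glow above background more than chance allows, each with a p-value under 7%; inactive means the rest.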 This excerpt belongs to a sample that is enriched for actives.

What follows are molecules tested on mutant tumor protein p53 (GST-tagged), Homo sapiens (assay: binders of human mutant p53, primary screen, biochemical, small molecule microarray, anti-GST fluorescence (AID 624136)). Settings: small molecule microarray binding.

outcome, inactive:
C[C@@H]1CC[C@]2(C(=O)O)CC[C@]3(C)C(=CCC4[C@@]5(C)CC[C@H](O)[C@](C)(C(=O)O)C5CC[C@]43C)C2[C@]1(C)O (stereo not given in full)
COC(=O)C(CC#Cc1ccc2c(c1)[C@]1(C(=O)N2)[C@H](c2ccccc2OCCO)N2[C@H](c3ccccc3)[C@H](c3ccccc3)OC(=O)[C@H]2[C@@H]1C(N)=O)C(=O)OC
COc1ccc(C#Cc2ccc3c(c2)[C@]2(C(=O)N3)[C@H](C(=O)N3CCCCCCC3)[C@H]3C(=O)O[C@H](c4ccccc4)[C@H](c4ccccc4)N3[C@@H]2c2ccc(O)cc2)cc1
Cc1noc(C)c1NC(=O)N(C)C[C@@H]1Oc2ccc(NC(=O)Nc3ccc(F)cc3)cc2C(=O)N([C@H](C)CO)C[C@@H]1C
CC(C)NC(=O)N(C)C[C@@H]1Oc2ccc(NC(=O)C3CC3)cc2C(=O)N([C@@H](C)CO)C[C@H]1C
CO[C@H]1C(=O)c2c(O)c(CC=C(C)C)c(O)c(CC=C(C)C)c2O[C@@H]1c1ccc(O)cc1
C[C@H](CO)N1C[C@H](C)[C@@H](CN(C)CC2CC2)Oc2ccc(NS(=O)(=O)c3cn(C)cn3)cc2CC1=O
Cc1noc(C)c1NC(=O)N(C)C[C@@H]1Oc2ccc(NC(=O)CCN3CCOCC3)cc2CC(=O)N([C@H](C)CO)C[C@@H]1C
CC(C)NC(=O)Nc1ccc2c(c1)C(=O)N([C@H](C)CO)C[C@@H](C)[C@@H](CN(C)S(=O)(=O)c1cccs1)OCCCC[C@@H](C)O2
C[C@H](CO)N1C[C@H](C)[C@H](CN(C)C(=O)Nc2ccccc2)Oc2ccc(NC(=O)C3CC3)cc2CC1=O
C[C@@H]1CCCCO[C@H](CN(C)S(=O)(=O)c2ccccc2)[C@H](C)CN([C@@H](C)CO)C(=O)c2cc(N(C)C)ccc2O1
OCCNc1nc(Nc2ccc(Cl)cc2)nc(N2CCCCC2)n1
CC(C)NC(=O)Nc1ccc2c(c1)C(=O)N([C@@H](C)CO)C[C@H](C)[C@H](CN(C)C(=O)Nc1ccc(F)cc1)OCCCC[C@@H](C)O2
Cc1ccc(C(=O)C2C(=O)C(=O)N(Cc3cccnc3)C2c2ccc(Cl)c(Cl)c2)o1 (stereo not given)
COC(=O)C1(Cc2ccc(O)c(CC3OC3(C)C)c2)OC(=O)C(=O)C1c1ccc(O)cc1 (stereo not given)
C[C@H](CO)N1C[C@H](C)[C@@H](CN(C)C(=O)Nc2ccc3c(c2)OCO3)Oc2ccc(NC(=O)NC3CCCCC3)cc2CC1=O
C=C1C[C@@H]2COC(=O)[C@]2(Cc2ccc3ccccc3c2)C1
C[C@H](CO)N1C[C@H](C)[C@H](CN(C)Cc2ccncc2)Oc2ccc(NC(=O)Cc3cn(C)c4ccccc34)cc2CC1=O
C[C@H](CO)N1C[C@H](C)[C@H](CN(C)C(=O)Nc2ccc(C(F)(F)F)cc2)Oc2ccc(NS(C)(=O)=O)cc2CC1=O
Cc1noc(C)c1S(=O)(=O)Nc1ccc2c(c1)C(=O)N([C@@H](C)CO)C[C@@H](C)[C@@H](CN(C)Cc1ccccc1)OCCCC[C@H](C)O2
Cc1noc(C)c1NC(=O)Nc1ccc2c(c1)CC(=O)N([C@H](C)CO)C[C@@H](C)[C@@H](CN(C)Cc1ccncc1)O2
C[C@H](CO)N1C[C@H](C)[C@H](CN(C)C)Oc2ncc(C#Cc3ccc(F)cc3)cc2C1=O
COC(=O)C1=CO[C@@H](O[C@@H]2O[C@H](CO)[C@@H](O)[C@H](O)[C@H]2O)[C@@H]2[C@@](C)(O)[C@@H](OC(=O)/C=C/c3ccc(OC)c(OC)c3)C[C@]12O
Cc1cc(C)cc(N2C(=O)CSC2c2cccc([N+](=O)[O-])c2)c1 (stereo not given)
C[C@H]1CN([C@@H](C)CO)C(=O)c2cc(NC(=O)Nc3ccc4c(c3)OCO4)ccc2O[C@@H]1CN(C)CC1CCCCC1
